High-throughput results: PubChem, National Center for Advancing Translational Sciences (NCATS)
A selection: hits, their analogues and other compounds. The true share with any hit is near 9.2%.
ELG1 genotoxic – induces genotoxicity in HEK293T cells with luciferase-tagged ELG1; Potency, µM (highest dose often 46 µM), for the others: at the highest dose activity change, positive = activation, most hits filed as activators; hit rate 1.3% among 330,000; AID 504466; HEK293T ELG1-luciferase reporter, luminescence, 16 h; also: % of control where 0% means no effect; nearly all actives have a fitted effect of over 60% in size
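Luminescence read-out: rising ELG1-luciferase signal, reflecting elevated ELG1 protein under genetic stress, flags genotoxic compounds. Cells were treated for 16 hr at 37 °C before ONE-Glo detection.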
NPC1 prom act – activates the NPC1 promoter | Huh7 NPC1 promoter luciferase reporter, 24 h | Potency, µM (series often up to 9.22 µM), without a hit: at the top dose activation, actives largely listed as activators | hit rate 2.4% among 320,000; also: % of control where 0% means no effect; nearly all actives have a fitted effect of over 60% in size
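Quantitative HTS used a cell-based reporter: Huh7 cells stably bearing the NPC1 promoter upstream of luciferase were treated with compounds for 24 h, and promoter activation was read as luminescence.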
ELG1 DNA repair – inhibitors of ELG1-dependent DNA repair in HEK293T cells | HEK293T ELG1-luciferase reporter, luminescence, 16 h; DNA damage induced by 5-fluorouridine | Potency, µM (series often up to 46.1 µM), for inactives: top-dose activity change, negative = inhibition, most hits filed as inhibitors | hit rate 2.3% among 330,000 | AID 504467; also: % is scaled to controls: 0 for no effect and ±100 for the full control effect; nearly all actives have a fitted effect of over 55% in size
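5-Fluorouridine DNA damage + compound/DMSO, 2,000 cells/well, 16 h, 37 °C/5% CO2. ONE-Glo, 30 min RT, luminescence. Readout = decrease in reporter signal.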
FLuc counter – counter-screen for miR-21 project: firefly luciferase inhibitors or activators; P08659; purified FLuc, Km substrates, luminescence inhibition; Potency, µM (top dose mostly 57.5 µM), inactives show at the highest dose activity change, negative = inhibition, most hits filed as inhibitors; hit rate 6.9% among 360,000; AID 588342;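 also: plate controls were vehicle for no effect and reference inhibitor for full effect; nearly all actives have a fitted effect of over 55% in size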
Target sequence (P08659 whole entry, looked up): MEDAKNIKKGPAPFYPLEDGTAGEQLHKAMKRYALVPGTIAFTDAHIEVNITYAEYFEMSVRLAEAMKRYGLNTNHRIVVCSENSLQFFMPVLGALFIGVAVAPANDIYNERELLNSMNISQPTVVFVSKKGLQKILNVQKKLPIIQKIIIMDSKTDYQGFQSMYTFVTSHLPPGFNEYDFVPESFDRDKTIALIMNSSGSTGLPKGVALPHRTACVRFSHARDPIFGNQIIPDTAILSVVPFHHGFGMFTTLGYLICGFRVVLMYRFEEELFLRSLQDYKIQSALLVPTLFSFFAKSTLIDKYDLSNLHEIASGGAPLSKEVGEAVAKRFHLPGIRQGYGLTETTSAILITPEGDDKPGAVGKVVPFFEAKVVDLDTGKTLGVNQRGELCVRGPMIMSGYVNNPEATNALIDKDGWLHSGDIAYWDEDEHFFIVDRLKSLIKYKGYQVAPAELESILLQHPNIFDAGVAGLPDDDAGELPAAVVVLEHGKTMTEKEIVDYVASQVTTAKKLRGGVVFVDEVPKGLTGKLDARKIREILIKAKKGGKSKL
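Purified P. pyralis luciferase (10nM final) with 10uM D-luciferin and 10uM ATP (Km levels) in 50mM Tris acetate pH 7.5, 10mM Mg acetate, 0.01% Tween-20, 0.05% BSA; qHTS 6-point titration, ~60 µM downward; luminescence read.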
Rab9 prom act – Rab9 promoter activation. Huh7 Rab9 promoter-luciferase reporter, luminescence, 24 h. hit rate 2.8% among 320,000. Potency, µM (highest dose often 9.22 µM), without a hit: at the top dose activation, negative = inhibition, most hits filed as activators; also: % of control where 0% means no effect; nearly all actives have a fitted effect of over 60% in size
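Huh7 cells stably carrying a Rab9 promoter-luciferase reporter, 1500 cells per well in OP-MEM I with 10% FBS, treated with compound 24 hours at 37C. Luciferase activity read by luminescence after 10 minutes with Amplite reagent.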
SMN2 splice enh – increases expression of the SMN2 splice variant. HEK293 SMN2-luciferase splicing reporter, luminescence, 30-36 h. Potency, µM (doses to about 46.1 µM), for inactives: top-dose activity change, positive = activation, hits mostly activators. hit rate 2.8% among 210,000. AID 1458; also: % of control where 0% means no effect; nearly all actives have a fitted effect of over 55% in size
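HEK293 cells carry an SMN2 minigene-luciferase reporter in which exon 7 inclusion puts luciferase in frame. Cells were seeded at 2000 cells/well, attached for 10-12 hours, then exposed to compounds for 30-36 hours at 37C before ONE-Glo luminescence.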
* marks the source's active call; other numbers are inactive results; ? = inconclusive; . = not tested or not shown; [ ] = dose if it differs, or a comment. Calls follow the shape of the dose curve; as a rule, active = well fitted curve in the direction sought with a large enough effect; inconclusive = small, poorly fitted or top-dose-only effect, or another doubt; inactive = no such curve, though single readings can be large; an effect the other way counts as inactive or inconclusive. Potency is read from the fitted curve at half-maximal effect.

SMILES	ELG1 genotoxic	NPC1 prom act	ELG1 DNA repair	FLuc counter	Rab9 prom act	SMN2 splice enh
COc1ccc(Cl)cc1C(=O)Nc1ccc2nc3n(c(=O)c2c1)CCCC3	-2%	-1%	-5%	-14%	6%	.
C/C(=N\Nc1ccc(F)cc1F)c1ccc(F)cc1	6%	-3%	4%	?	2%	3%
O=C(NCc1ccco1)c1cccc2c1C(=O)c1ccc(N3CCCC3)cc1S2(=O)=O	-5%	.	13µM*	.	.	.
O=C(CN1C(=O)NC2(CCCCCC2)C1=O)N1CCN(c2ccccc2)CC1	-1%	1%	7%	6%	-2%	.
CCOc1cc(/C=C2/C(=N)N3C(=NC2=O)SN=C3S(=O)(=O)CC)ccc1OC(=O)c1ccco1	3%	3%	-2%	-21%	-1%	.
Cc1ccccc1-n1c(SCC(=O)c2c(N)n(C)c(=O)n(C)c2=O)nnc1-c1cccnc1	-8%	-2%	?	3%	-5%	-14%
COc1ccc(-c2cc(C(=O)O)c3ccccc3n2)c(OC)c1	16%	-3%	9%	?	-1%	20%
O=C(O)c1nn(-c2ccccc2)nc1-c1nn(-c2ccccc2)nc1C(=O)O	-1%	-2%	10%	21µM*	0%	0%
O=C(Nc1cc(Cl)ccn1)C1CCN(S(=O)(=O)c2cccs2)CC1	-8%	-11%	8.2µM*	-1%	-17%	-83%
COc1ccc(/C=C2\C(=O)ON=C2c2cccc([N+](=O)[O-])c2)cc1	1%	-4%	2%	24µM*	-3%	9%
CCCNC(=O)c1ccc2c(c1)nc1n2CCCCC1	.	.	.	17µM*	.	.
COC(=O)Nc1nc2ccc(C(=O)c3ccccc3)cc2[nH]1	.	.	.	.	.	23%
Cc1ccc(CNC(=O)C2CCCN(Cc3nc(-c4cccc(C)c4)oc3C)C2)cc1 (stereo not given)	.	.	.	-16%	.	4%
Cc1ccc(NC(=O)N/C=C/c2ccccc2)cc1	?	0.89µM*	?	2.1µM*	1.4µM*	14µM*
Cc1ccc(NC(=O)C2C3/C=C\CCCCC32)cc1 (stereo not given)	15%	?	?	?	3.5µM*	?
NC(=O)CCCSc1nc2ccccc2[nH]1	-1%	1%	4%	-4%	0%	-1%
Nc1nn(-c2cccc(F)n2)cc1-c1ccccc1	2.9µM*	2µM*	?	3µM*	0.63µM*	14µM*
Cc1cc(C)nc(NC(=O)c2ccc(Br)s2)n1	0%	-1%	0%	2%	10%	.
Cc1ccccc1NC(=O)Nc1ccccn1	13%	?	?	-11%	?	.
CC(C)c1ccc(Nc2ncnc3c2nc2n3CCCC2)cc1	.	.	.	5.4µM*	.	.
Cc1ccc2nc(-c3ccc(NC(=O)CSc4ccccc4)cc3)[nH]c2c1	?	1.6µM*	?	?	2.5µM*	3.5µM*
CCOC(=O)c1[nH]c(C)c(C(=O)Nc2ccc(F)cc2)c1C	21%	1%	?	3%	-5%	6%
COc1ccc(/C=N/N=C2/NC(=O)C(CC(=O)O)S2)cc1OCc1ccccc1Cl (stereo not given)	-2%	-1%	-3%	-3%	-1%	11%
COc1cc(/C=C/c2nc3ccc([N+](=O)[O-])cc3s2)ccc1OCC(=O)O	-3%	-2%	-7%	2.7µM*	-6%	.
CC(C)OP(=O)(OC(C)C)C(O)c1ccc(N(C)C)cc1 (stereo not given)	-4%	0%	2%	-3%	-3%	.
SMILES	ELG1 genotoxic	NPC1 prom act	ELG1 DNA repair	FLuc counter	Rab9 prom act	SMN2 splice enh
CCOC(=O)N1CCN(CC(=O)Nc2cc(OC)c(OC)cc2C#N)CC1	-14%	-3%	-3%	-1%	-5%	-7%
[O-]/[N+](=C\c1cccc(Br)c1)c1ccccc1	15%	2%	-2%	24µM*	19%	27%
COCc1ccc(C(=O)N2CCCC(CNC(=O)c3ccc(F)cc3)C2)o1 (stereo not given)	-3%	-1%	0%	-10%	23%	.
O=S1(=O)N=C(Nc2ccc(O)cc2)c2ccccc21	0%	1%	10%	-3%	-3%	7%
Cc1ccc(C(=O)Nc2ccc(S(=O)(=O)Nc3cnc4ccccc4n3)cc2)cc1	14%	0%	?	27µM*	5%	.
O=C(OCc1ccccc1)N1CCc2ccccc21	16µM*	0.63µM*	?	2.7µM*	1.6µM*	.
Cn1c2ccccc2c(=O)c2cc(C#CC3(O)CCCCC3)ccc21	0.12µM*	?	?	0.076µM*	?	.
CC(C)NC(=O)c1onc(CSc2nc3ccccc3[nH]2)c1C(=O)NC(C)C	4%	0%	12%	6%	-4%	.
Cc1ccc(-c2cc(-c3nnc(SCC(=O)N(C)CCC#N)n3N)c3ccccc3n2)cc1	1%	1%	0%	11µM*	7%	-47%
Cc1cc(NC(=O)c2ccc(F)cc2)no1	?	?	?	17µM*	?	.
Cc1ccc(NC(=O)N/C=C/c2ccco2)cc1C	0%	27%	?	11µM*	18%	-3%
O=C(CN1C(=O)COc2ccc(S(=O)(=O)NC3CCCC3)cc21)Nc1ccc(Cl)cc1F	.	.	.	-10%	.	.
Cc1cccc(NC(=O)CSc2nc3ccccc3c(=O)n2CC2CCCO2)c1 (stereo not given)	-4%	.	0%	.	.	.
COc1ccc(CN2CCCC(C(=O)N3CCCCC3)C2)cc1OC (stereo not given)	-2%	0%	-19%	-2%	-2%	.
CCC(C)NC(=O)C1CCCN(c2nc(C)cc(OC)n2)C1 (stereo not given)	-1%	1%	9%	0%	-5%	2%
CC1(C)CC(=O)C=C(c2cccc3c2sc2ccccc23)C1	3%	14%	?	?	3%	.
COc1cc(Br)cc(Br)c1OCC(=O)N/N=C/c1c(C)n(C)n(-c2ccccc2)c1=O	-2%	-3%	-7%	1%	-8%	.
COc1cccc(C(=O)Nc2c3c(nc4c2CCC4)CCCC3)c1	-1%	-1%	-1%	-2%	-3%	-1%
c1ccc(-n2nnnc2SCc2cn3ccccc3n2)cc1	-4%	7%	4%	-3%	8%	9%
CC(C)(C)c1ccc(C(=O)Nc2cccc(-n3cnnn3)c2)cc1	-7%	?	?	0.6µM*	?	.
c1ccc(-c2cc3ccccc3[nH]2)cc1	?	?	?	19µM*	?	.
